In the library only some 9.9% were active in any assay of this set; here they are far more common.
SW480 rereplic: inducers of DNA re-replication in SW480 colon cancer cells. SW480 DNA re-replication, Hoechst DNA content imaging, 48 h. Potency, µM (series often up to 46.1 µM), for inactives: at the top dose re-replication activation, hits mostly activators. actives 1.8% (n = 340,000). AID 624297; note: potency is the fitted concentration of half-maximal effect; % of control where 0% means no effect; nearly all actives have a fitted effect of over 55% in size
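Image-based read-out: total Hoechst fluorescence of nuclei (405 nm excitation, 500-530 nm emission), with hits raising the fraction of high-intensity nuclei. SW480 colon cells incubated 48 hr with compounds at 37 C.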
MCF10A rereplic: induces DNA re-replication in MCF 10a normal breast cells | MCF 10A DNA re-replication, Hoechst nuclear intensity, 48 h | Potency, µM (top dose mostly 46.1 µM), without a hit: at the highest dose activity, positive = re-replication, actives largely listed as activators | actives 2.9% (n = 350,000); note: potency is the fitted concentration of half-maximal effect; % of control where 0% means no effect; nearly all actives have a fitted effect of over 50% in size
KB-3-1 cytotox: kills parental KB-3-1 adenocarcinoma cells; KB-3-1 viability, CellTiter-Glo ATP luminescence, 72 h; Potency, µM (highest dose often 46.1 µM), usual class: cytotoxic; actives 1.4% (n = 400,000); AID 1347075; note: potency is the fitted concentration of half-maximal effect; % is set by controls: 0 for no effect and ±100 for the full control effect; nearly all actives have a fitted effect of over 60% in size
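Using CellTiter-Glo luminescence, growth of non-resistant KB-3-1 adenocarcinoma cells is assessed 72 h after pin-tool compound addition at 37 °C. Normalized responses across the concentration series yield fitted curves.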
KB-V1 cytotox: kills drug-selected multidrug resistant KB-V1 cells; AID 1347076; actives 3.4% (n = 400,000); KB-V1 MDR cells viability, CellTiter-Glo, 72 h; Potency, µM (titrated, usually from 46.1 µM), actives largely listed as cytotoxic; note: potency is the fitted concentration of half-maximal effect; % is set by controls: 0 for no effect and ±100 for the full control effect; nearly all actives have a fitted effect of over 60% in size
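KB-V1 cells (P-gp-expressing MDR subline of KB-3-1) in phenol-red-free DMEM with 10% FBS were exposed to library compounds over a concentration series for 72 h at 37 degrees C. Viability read by CellTiter-Glo luminescence; concentration-effect curves fitted after normalization.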
IL1B secr inh: inhibitors of inflammasome signaling (IL-1 beta secretion); THP-1 LPS/ATP IL-1B secretion, AlphaLISA, 16 h; active compounds read low; activity change, % at 57.5 µM; actives 4.7% (n = 360,000); in the data active = activity change below about -50%; inconclusive = mostly about -30% to -49%; note: % is set by controls: 0 for no effect and ±100 for the full control effect
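Secreted IL-1B measured by AlphaLISA bead assay after 16 h compound exposure of THP-1 cells; compounds (final up to 57.5 uM) added 1 h before LPS (250 ng/mL) and ATP (1.25 mM) stimulation; lower signal means less secretion.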
An asterisk follows results filed as active; i = inactive; ? = inconclusive; / = no result given; ! = not confirmed by another sample; [ ] = another dose, or the depositor's remark. Unless noted, calls come from the whole dose curve; as a rule, active = well fitted curve in the direction sought with a large enough effect; inconclusive = small, poorly fitted or top-dose-only effect, or another doubt; inactive = no such curve, though single readings can be large; an effect the other way counts as inactive or inconclusive.

SMILES	SW480 rereplic	MCF10A rereplic	KB-3-1 cytotox	KB-V1 cytotox	IL1B secr inh
N#C/C(=C/c1ccc(N2CCOCC2)o1)c1ccc(Cl)cc1	-8%	-7%	i	?	-78*
Cc1ccc(C)c(NC(=O)CN(C)C(=O)c2cc(C3CC3)nn2-c2ccccc2)c1	7%	-2%	i	?	-8
N#CC1=C(N)Oc2n[nH]c(-c3cccs3)c2C1C1CCCCC1 (stereo not drawn)	-5%	?	i	i	-98*
CCCC(C)Sc1nc2c([nH]1)c(=S)n(C)c(=O)n2C (stereo not drawn)	?	16%	?	8.2µM*	-102*
COc1cc2c(cc1OC)CN(c1ccc(C(F)(F)F)cn1)CC2	?	16µM*	i	?	-90*
Cn1c(=O)c2c(ncn2CC(=O)Nc2nc(-c3ccccc3Cl)cs2)n(C)c1=O	5%	14%	?	21µM*	36
Cc1ccc2nc(-c3ccncc3)cc(C(=O)N3CCOCC3)c2c1	-10%	1%	i	i	28
CCOC(=O)CNc1nc(C(C)(C)C)nc2c1nnn2Cc1ccccc1Cl	1%	?	?	5.8µM*	16
CCOC(=O)Cn1nnnc1CN(Cc1ccccc1)Cc1cc2cc(CC)ccc2[nH]c1=O	?	10µM*	i	i	-91*
CCCc1nc2ccccc2c(=O)n1/N=C/c1ccccc1O	?	?	i	16µM*	36
O=C(NCc1cccs1)C1CCN(c2ccc(S(=O)(=O)N3CCOCC3)cc2Cl)CC1	1.3µM*	6.5µM*	2.3µM*	3.7µM*	-13
O=C(c1sc2ccccc2c1Cl)N(Cc1ccccc1Cl)C1CCS(=O)(=O)C1 (stereo not drawn)	-2%	23%	?	8.2µM*	-7
O=C(c1ccc2c(Cl)c3c(nc2c1)CCCC3)N1CCN(c2ccc(Cl)cc2)CC1	/	/	i	i	/
Cc1cc(-c2ccccc2)nc(N/N=C/c2ccco2)n1	8%	-3%	i	?	-11
COc1ccc(Nc2nc(N3CCOCC3)nc(N3CCOCC3)n2)cc1	-7%	6%	i	i	-10
CC(C)Cn1c(N)c(C(=O)COC(=O)C2CC(=O)N(Cc3ccccc3Cl)C2)c(=O)n(C)c1=O (stereo not drawn)	-1%	8%	i	i	-61*
Cc1cccc(C)c1NC(=O)C1(C)CN(S(C)(=O)=O)CC(=O)N1Cc1cccc(F)c1 (stereo not drawn)	/	/	i	i	10
Nc1nc(CSC(=S)N2CCN(c3ccccc3)CC2)nc(Nc2ccccc2)n1	132%	4%	i	3.3µM*	-14
COc1ccc(C(=O)/C=C/Nc2cccc(C)n2)cc1OC	-3%[9.22 µM]	?	i	?	-60*
CCOc1ccc(S(=O)(=O)N2CCCC(C(=O)N3CCOCC3)C2)cc1C (stereo not drawn)	10%	-9%	i	?	-25
COc1ccc(-c2nc3ccc(N4CCCC4)cc3c(=O)[nH]2)cc1OC	11µM*	23µM*	?	?	-19
c1cncc(Nc2c3ccccc3nc3ccccc23)c1	5%	6%	?	?	-94*
Cc1ccc(/C=C2/NC(=O)N(Cc3ccccc3)C2=O)o1	?	25%	i	i	0
CN1CCN(/N=C/c2ccc(-c3ccc([N+](=O)[O-])cc3Cl)o2)CC1	16%	11%	i	i	-81*
O=C(CN1C(=O)C2C3C=CC(C3)C2C1=O)OCC(=O)c1ccc(Cl)c([N+](=O)[O-])c1 (stereo not drawn)	?	?	i	i	-78*
SMILES	SW480 rereplic	MCF10A rereplic	KB-3-1 cytotox	KB-V1 cytotox	IL1B secr inh
CN(C)CCC(=O)c1ccc2c(c1)OCO2	?	7.3µM*	?	i	-24
COc1cc2ccc(=O)oc2cc1O	15µM*	?	i	i	19
CCn1c(SCc2ccc(Cl)cc2)nnc1-c1ccccc1	18%	2%	i	?	-4
CN(C)CC/C=C1\c2cc(Cl)ccc2Sc2cc(F)c(F)cc21	-1%	?	i	i	-11
Cc1cccc(OC(=O)Cn2c(C(F)(F)F)nc3ccccc32)c1	-3%	-3%	i	i	47
C#CC(C)(CC)NC(=O)c1cc2c(n(-c3ccc(Cl)cc3)c1=O)CC(C)(C)CC2=O (stereo not drawn)	/	/	i	?	/
CCOC(=O)C1=C(COC(=O)C2CC(=O)N(c3ccccc3F)C2)NC(=O)NC1C (stereo not drawn)	2%	-2%	?	i	24
Cc1cccc(NC(=S)NCc2cccn2C)c1	1%	0%	21µM*	i	-17
CC(NC(=O)CN1C(=O)NC2(CCCCC2)C1=O)c1ccc(S(N)(=O)=O)cc1 (stereo not drawn)	6.5µM*	?	i	i	8
CCCc1cc(=O)[nH]c(SCC(=O)Nc2cc(S(=O)(=O)N3CCCCC3)ccc2C)n1	-4%	-2%	?	i	0
O=C(NCCCN1CCCC1=O)c1ccc(Cl)c(Cl)c1	0%	16%	i	i	6
CCOC(=O)N1CCN(C(=O)c2cnn3c(C)c(Cc4ccc(C)cc4)c(C)nc23)CC1	-6%	4%	i	3.7µM*	-3
O=S1(=O)C=C(Sc2nnc(-c3ccccc3)o2)c2ccccc21	0.58µM*	?	15µM*	?	-102*
CC(C)(C)NS(=O)(=O)c1ccc(CCC(=O)Nc2ccc3c(c2)OCO3)cc1	0%	5%	i	i	-19
OCCN1CCN(c2ncnc3c2sc2nc(N4CCOCC4)c4c(c23)CCC4)CC1	-2%	-17%	i	i	-77*
Cc1cc(NS(=O)(=O)c2ccccc2)c(C)c(Cl)c1O	3%	-1%	?	21µM*	3
CC(C)C(C)NC(=O)CN1C(=O)NC(c2ccccc2)(c2ccccc2)C1=O (stereo not drawn)	-10%	-2%	i	i	-67*
Cc1cccc(OCCN2C(=O)C(=O)c3cccc(C)c32)c1	-5%	-1%	i	i	?
C=CCCC(=O)N1C[C@H]2CON(C)[C@H]2C[C@H]1c1cccc(Oc2ccccc2)c1	/	/	i	i	15
CCOC(=O)N1CCN(Cc2cc(=O)oc3ccc(Cl)cc23)CC1	-17%	6%	i	18µM*	-3
C=CCn1c(SCC(=O)Nc2ccc(N3CCOCC3)cc2)nc2ccccc2c1=O	0%	5%	i	i	29
COc1ccccc1NS(=O)(=O)c1cccc(C(=O)NCC2(N3CCCCC3)CCCCC2)c1	?	10%	i	i	-6
C=CCn1c(=O)[nH]c2cc(C(=O)N3CC=C(c4ccccc4)CC3)ccc2c1=O	22%	?	i	i	-13
C/C=C(/CCC1NCCc2c1[nH]c1ccccc21)[Si](C)(C)C (stereo not drawn)	?	?	18µM*	12µM*	-99*

Compound activity (PubChem)
